C8 TRAIL sens = sensitizes caspase-8 expressing cells to TRAIL. NB7+C8 cells + TRAIL, ATPlite viability luminescence. inhibition (viability loss, TRAIL sensitization), % at 10 µM. 360,000 tested, 1% active. AID 624354;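 active means compounds causing at least 50% loss of cell viability in the single-dose screen, relative to plate controls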
SENP8 block-1 = inhibitors of human SENP8 protease; AID 602440; Q96LD8; 360,000 tested, 0.64% active; inhibition, % at 20 µM; recombinant SENP8, Nedd8 substrate fluorescence; in the data active means inhibition mostly above about 40%, no sharp cut-off; inactive means mostly below about 27%
SENP7 block = SENP7 protease inhibition; Q9BQF6; 330,000 tested, 1.5% active; inhibition, % at 5 µM; recombinant SENP7, Z-RLRGG-aminoluciferin luminescence, 40 min;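 active means inhibition above about 50% at the single test dose, limit read from the data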
SENP8 block-2 = SENP8 protease inhibition | AID 2540 | 330,000 tested, 1.2% active | Q96LD8 | inhibition, % at 10 µM | purified SENP8, Z-RLRGG-aminoluciferin cleavage, luminescence; in the data active means inhibition above about 50%
SENP6 block = SENP6 protease inhibition. inhibition, % at 10 µM. 330,000 tested, 1.8% active. AID 2599. Recombinant SENP6 catalytic domain, aminoluciferin luminescence;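 active means inhibition above about 50% at the single tested dose, limit read from the data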
Target sequence (Q9GZR1 628-1112 limits assumed): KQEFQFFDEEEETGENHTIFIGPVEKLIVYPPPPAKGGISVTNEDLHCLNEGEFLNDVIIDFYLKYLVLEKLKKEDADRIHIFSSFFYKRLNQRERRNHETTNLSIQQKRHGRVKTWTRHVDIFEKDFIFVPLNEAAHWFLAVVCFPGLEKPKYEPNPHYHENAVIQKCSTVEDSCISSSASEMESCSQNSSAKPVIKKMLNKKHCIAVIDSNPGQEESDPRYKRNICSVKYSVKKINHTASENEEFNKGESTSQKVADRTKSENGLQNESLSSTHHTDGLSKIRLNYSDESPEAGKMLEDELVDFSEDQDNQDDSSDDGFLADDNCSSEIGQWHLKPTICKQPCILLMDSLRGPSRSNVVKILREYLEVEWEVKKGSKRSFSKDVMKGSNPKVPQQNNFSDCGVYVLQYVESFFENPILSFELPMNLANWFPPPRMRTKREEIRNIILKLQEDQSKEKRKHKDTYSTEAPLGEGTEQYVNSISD
PPC-1+TRAIL kill = PPC-1 cancer cell killing with TRAIL present; cell killing (% activity), % at 4 µM or 5 µM; AID 1443; PPC-1 cells + TRAIL, ATPLite viability luminescence; 220,000 tested, 0.41% active;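 active means cell killing above 50% in the first pass at 4 µM, then a duplicate retest at 5 µM averaging 50% or more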
SENP8 conf = SENP8 (human) inhibition, single concentration confirmation; purified SENP8, Nedd8-AMC/pro-Nedd8 cleavage fluorescence, 30 min; shares compounds with SENP8 block-1; AID 624319; 1,400 tested, 15% active; inhibition, % at 25 µM; in the data active means inhibition mostly above about 39%, no sharp cut-off; inactive means mostly below about 34%
Of the large screens only hits and unclear results are named; the others gave an inactive call (follow-up assays come after a bar, where shown). Most compounds without a hit are left out; they make up all but 3% or so of the library.

CC(NS(=O)(=O)/C=C/c1ccccc1)C(=O)NCCc1ccc(S(N)(=O)=O)cc1 (stereo not given)	none
CSc1nncc(/C(C)=N\Nc2ccccc2C)n1	SENP8 block-1 54 | SENP8 conf inactive
NC1=C([N+](=O)[O-])C(c2ccc(F)cc2)C2=C(CCCC2=O)O1 (stereo not given)	none
CC(=NC1CC1)C1=C(O)c2ccccc2C1=O	none
CCC(=O)N1CCN(c2ccc(NC(=O)c3ccc([N+](=O)[O-])o3)cc2)CC1	SENP8 block-1 43 (no result: SENP7 block, SENP8 block-2, SENP6 block) | SENP8 conf inactive
O=[N+]([O-])c1nn(-c2ccc(Cl)cc2)n(O)c1=NCc1ccncc1	SENP8 block-1 47 | SENP8 conf inactive
O=C(O/N=C\c1ccc(N2CCCCC2)c([N+](=O)[O-])c1)c1ccc(Cl)cc1Cl	SENP8 block-1 49 | SENP8 conf inactive
Nc1nn(-c2ccccc2)c(N)c1N=Nc1ccccc1F	none
CCN(CC)c1ccc(-c2sc(Nc3ccccc3)n[n+]2-c2ccc(F)cc2)cc1	none (no result: PPC-1+TRAIL kill)
CN(C)c1cccc2c1c(NC(=O)c1ccc(F)cc1)nn2C	SENP8 block-1 55 | SENP8 conf inactive
CSc1nc(N(C)CCO)c2sc3nc(-c4ccco4)c4c(c3c2n1)CCC4	none
O=C(c1cc2c(F)cccc2s1)N1CCCC1	none
C=CC[C@@H]1C=C(C)C[C@H](C)C[C@H](OC)[C@H]2O[C@@](O)(C(=O)C(=O)N3CCCC[C@H]3C(=O)O[C@H](/C(C)=C/[C@@H]3CC[C@@H](O)[C@H](OC)C3)[C@H](C)[C@@H](O)CC1=O)[C@H](C)C[C@@H]2OC	none (no result: C8 TRAIL sens, SENP8 block-1, PPC-1+TRAIL kill)
COc1ccc(C(c2nnnn2CCc2ccccc2)N2CCN(C3CCCC3)CC2)cc1 (stereo not given)	none
CC(Oc1ccc(F)cc1)C(=O)N(CCC1=CCCCC1)c1c(N)n(Cc2ccccc2)c(=O)[nH]c1=O (stereo not given)	none (no result: PPC-1+TRAIL kill)
Cc1ccc(-n2[nH]c(C)c(/C=N/Nc3ccc([N+](=O)[O-])cc3[N+](=O)[O-])c2=O)cc1	SENP8 block-1 80 | SENP8 conf inactive
CC1=NCCN1CCNC(=O)Nc1ccc(F)cc1	SENP8 block-1 41 | SENP8 conf inactive
CC1(C)Cc2cccc(OCC(=O)OCC(=O)Nc3cccc(S(N)(=O)=O)c3)c2O1	SENP8 block-1 40 | SENP8 conf inactive
O=C(N/N=C/c1ccc2c(c1)OCO2)C(=O)Nc1cccc(Cl)c1	none (no result: PPC-1+TRAIL kill)
Cc1noc(C)c1S(=O)(=O)N1CCC(C(=O)NCCN2CCC(C)CC2)CC1	SENP8 block-1 41 | SENP8 conf inactive
CC(C)NC(=O)c1cc2n(n1)C(C(F)(F)F)CC(c1ccco1)N2 (stereo not given)	none
CC1=CCC(/C=N\Nc2nnc3c(n2)[nH]c2ccccc23)CC1 (stereo not given)	none (no result: C8 TRAIL sens, SENP8 block-1)
O=C(Nc1ccc(N2CCCC2)cc1)c1ccc([N+](=O)[O-])cc1Cl	SENP8 block-1 43 | SENP8 conf inactive
O=C(CCC(=O)N1CCOc2ccccc21)NCCCN1CCN(Cc2ccccc2)CC1	none (no result: PPC-1+TRAIL kill)
O=C1c2cc(F)ccc2-n2c1nc1ccccc1c2=O	C8 TRAIL sens 55, SENP8 block-1 42 (no result: PPC-1+TRAIL kill) | SENP8 conf 60
Nc1cc(OCC(F)(F)F)cc([N+](=O)[O-])c1	none
Cc1sc2ncn(CC(=O)Nc3cccc(S(N)(=O)=O)c3)c(=O)c2c1-c1ccccc1	none
Cc1ccccc1-c1cc(C(=O)Nc2sc(C)c(C)c2C(N)=O)c2ccccc2n1	none
S=C(Nc1cccc(Cl)c1)N(CCCN1CCCC1)Cc1cccn1Cc1ccc(Cl)cc1	SENP8 block-1 40 | SENP8 conf inactive
c1coc(-c2nnc(-c3ccco3)nn2)c1	SENP8 block-1 87, SENP8 block-2 55, SENP6 block 73 (no result: PPC-1+TRAIL kill) | SENP8 conf 70
COC(=O)c1cc(S(=O)(=O)N2CCN(C(=O)c3ccco3)CC2)cn1C	none (no result: PPC-1+TRAIL kill)
COc1ccc(-c2nc[nH]c2[N+](=O)[O-])cc1	SENP8 block-1 49 | SENP8 conf inactive
O=[N+]([O-])c1ccc(S(=O)(=O)N2CCN(Cc3c[nH]c4ccccc34)CC2)cc1	SENP8 block-1 59 | SENP8 conf inactive
CC(C)c1[nH]nc2c1C(C(C)C)C(C#N)=C(N)O2 (stereo not given)	SENP8 block-1 40 | SENP8 conf inactive
COc1ccc(NC(=O)Nc2ccc(N3CCOCC3)c3nonc23)c(OC)c1	SENP8 block-1 44 | SENP8 conf inactive
CC1=NN(c2ccccc2)C(=O)C1C=Nc1ccc(N(C)C)cc1 (stereo not given)	SENP8 block-1 17 | SENP8 conf inactive
COC(=O)c1ccc(C2c3[nH]c4ccccc4c3C[C@H]3C(=O)N(C)CC(=O)N23)cc1 (stereo not given in full)	none (no result: PPC-1+TRAIL kill)
COc1ccc(C)cc1NC(=O)CSc1nnc2ccc(-c3cccnc3)nn12	none (no result: PPC-1+TRAIL kill)

Screening data from PubChem BioAssay.
